The record followed here is PubChem BioAssay.

Structures are written as SMILES. For part of these data: Entries with a potency or affinity are not part of this list. The source made the active and inactive calls.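 The calls were made as follows, unless noted: active = membrane potential signal rise above negative control mean plus 3 SD in both duplicates, also active in the earlier TRPC4 screen; inactive = the rest.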

Assay [1] has as its system TRPC4 beta (transient receptor potential cation channel C4), mouse. Put plainly: activators of mouse TRPC4 channel, confirmation, cell-based, Fluo4 calcium, HEK293 TRPC4beta/mu-opioid, duplicates, 10 µM (AID 2426;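 active = fluorescence ratio normalized to control raised more than 50% in primary screen plus both repeat runs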). The settings on record: Fluo4 calcium fluorescence, at 10 µM; stronger effect = higher value.
The subject of assay [2] is transient receptor potential cation channel C4 beta (TRPC4), mouse. Description: activators of mouse TRPC4 channel, confirmation, cell-based, second round, Fluo4, HEK293 TRPC4beta/mu-opioid, 1 µM (AID 2461;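 active = primary screen active and over 50% activation in each of two duplicate runs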). The settings on record: Fluo4 calcium fluorescence, at 1 µM; stronger effect = higher value.
The test system of assay [3] is TRPC4 (transient receptor potential cation channel C4 beta), mouse. Put plainly: positive allosteric modulators of mouse TRPC4, confirmation, cell-based, second round, Fluo-4, HEK293 TRPC4beta/mu-opioid, 1 µM (AID 2554;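 active = primary screen hit whose fluorescence ratio, in both repeats, exceeds the weak agonist control mean by 3 SD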). The settings on record: DAMGO EC20, Fluo-4 calcium flux, at 1 µM; stronger effect = higher value.
The subject of assay [4] is TRPC4 beta (transient receptor potential cation channel C4), mouse. Put plainly: positive allosteric modulators of mouse TRPC4, confirmation, cell-based, Fluo-4, HEK293 TRPC4beta/mu-opioid (AID 2555;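 active = primary screen hit whose calcium fluorescence ratio, in both repeats, exceeds the weak agonist control mean by 3 SD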). The following applies: DAMGO EC20, Fluo-4 calcium flux, at 10 µM; stronger effect = higher value.
In assay [5] the target is Short transient receptor potential channel 4 (Mus musculus) (UniProt Q9QUQ5). Description: inhibitors of mouse TRPC4 channel, confirmation, cell-based, Fluo4, HEK293 TRPC4beta/mu-opioid (AID 2636;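 active = calcium signal cut by more than 3 SD below the full-agonist control yet still positive, in both repeats and the earlier primary screen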). The settings on record: DAMGO, Fluo4 calcium flux, at 10 µM; stronger effect = higher value. (Calcium assays in cells follow changes in intracellular calcium, usually with a dye or a luminescent sensor.)
Short transient receptor potential channel 4 (Mus musculus), sequence (Q9QUQ5 whole entry, looked up): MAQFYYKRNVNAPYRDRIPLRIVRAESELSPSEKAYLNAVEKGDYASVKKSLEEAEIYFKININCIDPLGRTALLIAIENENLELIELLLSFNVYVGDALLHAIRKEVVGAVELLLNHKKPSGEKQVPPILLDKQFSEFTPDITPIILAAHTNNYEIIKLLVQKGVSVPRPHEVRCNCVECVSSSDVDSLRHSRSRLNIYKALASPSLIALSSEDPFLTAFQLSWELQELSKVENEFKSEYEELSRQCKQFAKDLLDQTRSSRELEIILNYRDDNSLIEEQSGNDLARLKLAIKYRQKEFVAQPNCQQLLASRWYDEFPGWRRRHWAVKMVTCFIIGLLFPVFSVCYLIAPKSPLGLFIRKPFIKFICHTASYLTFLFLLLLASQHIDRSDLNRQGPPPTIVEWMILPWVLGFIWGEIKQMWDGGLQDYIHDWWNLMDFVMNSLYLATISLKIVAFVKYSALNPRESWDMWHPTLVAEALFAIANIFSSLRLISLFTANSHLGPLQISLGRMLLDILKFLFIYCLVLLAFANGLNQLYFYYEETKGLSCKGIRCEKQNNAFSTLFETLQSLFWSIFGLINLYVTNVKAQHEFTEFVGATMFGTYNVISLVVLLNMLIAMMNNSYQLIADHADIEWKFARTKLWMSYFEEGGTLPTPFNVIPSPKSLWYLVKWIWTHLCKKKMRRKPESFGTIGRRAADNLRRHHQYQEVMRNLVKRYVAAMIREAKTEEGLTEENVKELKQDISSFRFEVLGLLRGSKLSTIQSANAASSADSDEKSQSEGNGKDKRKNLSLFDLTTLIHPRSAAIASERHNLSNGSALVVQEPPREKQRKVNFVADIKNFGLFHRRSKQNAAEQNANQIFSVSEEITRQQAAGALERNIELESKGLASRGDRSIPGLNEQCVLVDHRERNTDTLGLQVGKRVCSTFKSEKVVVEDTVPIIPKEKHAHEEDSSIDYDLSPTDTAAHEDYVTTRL

Assay [6] shares this target. Put plainly: inhibitors of mouse TRPC4 channel, confirmation, cell-based, second round, Fluo4, HEK293 TRPC4beta/mu-opioid, 1 µM (AID 2637;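 active = calcium signal ratio cut to more than 3 SD under the fully stimulated control mean yet still positive, in both repeats and the primary screen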;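 as to inhibition: percent of integrated ratio relative to wells lacking test compound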). The following applies: Fluo4 calcium flux, DAMGO, at 1 µM; stronger effect = higher value.
Assay [7] has the same target. Description: mouse TRPC4 channel activators, dose response, cell-based, HEK293 TRPC4/mu-opioid, Fluo-4 calcium (AID 434937;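 active = primary screen activator hit with a dose response curve and TRPC4 channel activation at any tested dose; inactive = no activation, no dose response, or not a primary hit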). The following applies: HEK293 TRPC4 cells, Fluo-4 calcium fluorescence ratio; series mostly up to 20 µM.
For assay [8] the target is unchanged. Put plainly: TRPC4 positive allosteric modulators, dose response, cell-based, HEK293 TRPC4/mu-opioid, Fluo-4 calcium, EC20 DAMGO (AID 434941;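 active = earlier screen potentiator hit that boosts the TRPC4 ion channel at some dose, with a dose response; inactive = no potentiation, no dose response, or not a prior hit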;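 also: calcium entry triggered by an EC20 dose of DAMGO at the co-expressed mu-opioid receptor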). The following applies: HEK293 TRPC4/mu-opioid cells, Fluo-4 calcium fluorescence; series mostly up to 20 µM.
Assay [9] addresses Short transient receptor potential channel 6 (Mus musculus) (UniProt Q61143). Put plainly: inhibition of mouse TRPC6 channel, confirmation, selectivity assay for TRPC4 inhibitor project, cell-based, HEK293, membrane potential dye, duplicate (AID 434948;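 active = active in primary screen and both duplicates, each dropping signal beyond three positive-control SD with fluorescence still positive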). The settings on record: HEK293 TRPC6, membrane potential dye fluorescence, at 10 µM, stimulated with maximal-effect acetylcholine; stronger effect = higher value.

Assay [10] has the same target. Put plainly: activation of mouse TRPC6 channel, confirmation, selectivity assay for TRPC4 activator project, cell-based, HEK293, membrane potential dye, duplicate (AID 434950). The settings on record: HEK293 TRPC6, membrane potential fluorescence, at 10 µM; stronger effect = higher value.
The target is the same in assay [11]. Description: TRPC6 potentiation by TRPC4 potentiator hits, confirmation, selectivity assay for TRPC4 potentiator project, HEK293 cells, membrane potential dye, duplicate (AID 434952;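 active = compound raising the membrane signal above positive-control mean plus 3 SD in both repeats, and a primary screen hit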). The settings on record: HEK293 TRPC6, membrane potential dye fluorescence, at 10 µM, maximal acetylcholine added after compound; stronger effect = higher value.
The target in assay [12] is Short transient receptor potential channel 4 (Mus musculus) (UniProt Q9QUQ5). Put plainly: calcium flux activators in TRPC4/5HT1a cells, counter-screen for TRPC4 activator project, cell-based, second counter screen, HEK293 TRPC4/5HT1a, Fluo-4 (AID 434977;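 active = calcium signal rise above buffer-control mean plus 5 SD in both duplicates, and also a hit in the primary screen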). The following applies: Fluo-4 calcium flux, at 10 µM; stronger effect = higher value.
A short description of assay [13]: calcium flux inhibitors in TRPC4/5HT1a cells, confirmation, counter-screen for TRPC4 inhibitor project, cell-based, second counter screen, HEK293 TRPC4/5HT1a, Fluo-4 (AID 434978;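 active = primary screen active whose calcium signal fell more than 3 SD beyond the full-serotonin control mean in both duplicate plates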;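 as to outcome: serotonin given first at submaximal then at maximal dose after compound preincubation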). The following applies: Fluo-4 calcium flux, at 10 µM, serotonin added to trigger calcium flux; stronger effect = higher value.
The subject of assay [14] is TRPC4 (mouse), co-expressed with 5HT1a in HEK293. Description: calcium flux potentiators in TRPC4/5HT1a cells, confirmation, counter-screen for TRPC4 potentiator project, cell-based, second counter screen, HEK293 TRPC4/5HT1a, Fluo-4 (AID 434979;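 active = signal rise over 3 SD above mean of control wells given weak agonist, in both repeats and first screen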). The following applies: Fluo-4 calcium flux, at 10 µM, serotonin added at its EC20 dose; stronger effect = higher value.
The nature of assay [15]: calcium flux activation in mu-opioid HEK293 cells, confirmation, counter-screen for TRPC4 activator project, cell-based, HEK293 mu-opioid receptor line (AID 449723;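 active = hit in primary screen, with calcium signal over 5 SD above buffer well mean in both duplicates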;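 also: counter screen cells carry the mu-opioid receptor alone and lack TRPC4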). The settings on record: Fluo-4 calcium fluorescence, at 10 µM; stronger effect = higher value.
A short description of assay [16]: calcium flux enhancement in mu-opioid HEK293 cells, confirmation, counter-screen for TRPC4 allosteric potentiator project, cell-based, HEK293 mu-opioid receptor line (AID 449724;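 active = calcium signal rise more than 3 SD above the low-dose agonist control mean, in both duplicate plates and the primary screen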;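 also: HEK293 cells carrying mu-opioid receptor only with no TRPC4 channel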). The following applies: Fluo-4 calcium flux, at 10 µM, compound added before EC20 DAMGO stimulus; stronger effect = higher value.

Short transient receptor potential channel 6 (Mus musculus), sequence (Q61143 whole entry, looked up): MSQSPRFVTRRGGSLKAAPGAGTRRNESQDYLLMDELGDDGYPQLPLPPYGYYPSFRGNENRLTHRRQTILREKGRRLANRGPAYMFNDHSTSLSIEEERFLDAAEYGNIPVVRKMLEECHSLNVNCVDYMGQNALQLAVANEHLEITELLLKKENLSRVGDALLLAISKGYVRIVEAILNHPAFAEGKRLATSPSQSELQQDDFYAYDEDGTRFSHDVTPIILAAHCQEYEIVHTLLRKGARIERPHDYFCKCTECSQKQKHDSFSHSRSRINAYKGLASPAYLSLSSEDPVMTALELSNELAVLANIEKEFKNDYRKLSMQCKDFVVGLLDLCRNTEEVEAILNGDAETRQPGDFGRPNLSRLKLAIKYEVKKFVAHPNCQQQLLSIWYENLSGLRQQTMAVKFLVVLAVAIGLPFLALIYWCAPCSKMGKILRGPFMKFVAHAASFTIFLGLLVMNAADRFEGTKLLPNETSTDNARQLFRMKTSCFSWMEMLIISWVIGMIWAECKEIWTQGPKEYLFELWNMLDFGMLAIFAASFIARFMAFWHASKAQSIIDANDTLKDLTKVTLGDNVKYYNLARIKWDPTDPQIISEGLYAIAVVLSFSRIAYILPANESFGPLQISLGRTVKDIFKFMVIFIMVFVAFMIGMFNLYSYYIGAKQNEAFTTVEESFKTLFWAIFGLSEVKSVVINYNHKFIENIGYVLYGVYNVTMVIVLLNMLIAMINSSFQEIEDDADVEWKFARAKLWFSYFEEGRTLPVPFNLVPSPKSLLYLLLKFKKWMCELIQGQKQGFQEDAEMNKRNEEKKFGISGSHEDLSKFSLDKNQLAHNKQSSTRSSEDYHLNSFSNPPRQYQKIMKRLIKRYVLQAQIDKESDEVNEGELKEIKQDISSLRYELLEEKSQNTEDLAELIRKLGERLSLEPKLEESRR

A word on the inhibition: it is the relative decrease from the control value, in per cent. Consider `CCCSc1nc(N)nc(-c2cccs2)c1C#N`, for which the outcome in [1], in assay [2], in assay [3], in [4], in [7] and in [8] was inactive. Also, the compound was called inactive in [9], in assay [10], in assay [11], in assay [12], in [14] and in [15]. Further, the result in assay [16] was inactive. Also, the inhibition in assay [5] was 89% (active); in [6], 50% (active); in assay [13], 36.8% (active).
In the case of `Cc1ccccc1CN1CCCC(C(=O)Nc2ccccc2Oc2cccnc2)C1` (stereo not given), the outcome in [1], in [2], in assay [3], in [4], in assay [7] and in assay [8] was inactive. Also, the result in [9], in assay [10], in assay [11], in assay [12], in [14] and in assay [15] was inactive. Also, the outcome in [16] was inactive. Also, the inhibition is 88% (active) in assay [5], 51% (active) in assay [6] and 39.9% (active) in assay [13].
For `COCCn1c(SCC(=O)Nc2ccccc2OC)nc2c([nH]c3ccccc32)c1=O`, the result in assay [1], in [2], in assay [3], in assay [4], in assay [6] and in assay [7] was inactive. For the same compound, the outcome in assay [8], in assay [9], in assay [10], in assay [11], in assay [12] and in assay [14] was inactive. For the same compound, the result in [15] and in assay [16] was inactive. In addition, the results for the inhibition in [5] and in [13] were 71% (active) and 36.6% (active), respectively.
As to `CN(Cc1cnn(C)c1)C(=O)c1ccc(OC2CCN(CCc3ccccc3)CC2)cc1`, the result in assay [1], in assay [2], in assay [3], in [4], in [7] and in assay [8] was inactive. Besides, the compound was classed as inactive in [9], in assay [10], in assay [11], in assay [12], in assay [13] and in assay [14]. Further, the outcome in [15] and in assay [16] was inactive. The inhibition in [5] was 88% (active); in assay [6] it was 59% (active).
Turning to `O=C(CSc1nc2ccccc2c(=O)n1CCCO)N1CCc2ccccc21`, the result in assay [1], in assay [2], in assay [3], in assay [4], in [7] and in assay [8] was inactive. Further, the call in assay [9], in [10], in [11], in [12], in assay [14] and in assay [15] was inactive. Besides, the result in assay [16] was inactive. In addition, the inhibition was 94% (active) in [5], 67% (active) in [6] and 13.1% (active) in assay [13].
Take `Oc1c(CN2CCCCC2)cc(Br)c2cccnc12`: the result in assay [1], in assay [2], in assay [3], in assay [4], in assay [6] and in assay [7] was inactive. Further, the result in assay [8], in assay [9], in [10], in [11], in [12] and in assay [14] was inactive. Besides, the outcome in assay [15] and in [16] was inactive. The inhibition in assay [5] was 93% (active); in assay [13] it was 4.44% (active).
As for `CCCCc1nc(SCCOC)c2c(=O)n(C)c(=O)n(C)c2n1`, the result in assay [1], in assay [2], in assay [3], in [4], in assay [6] and in [7] was inactive. In addition, the outcome in assay [8], in assay [9], in [10], in [11], in assay [12] and in [14] was inactive. Moreover, the result in assay [15] and in assay [16] was inactive. Besides, the inhibition was 88% (active) in [5] and 12.3% (active) in assay [13].
With `CCOC(=O)C1CCN(C2CCN(C(=O)c3oc4c(C)c(C)ccc4c3C)CC2)CC1`, the outcome in assay [1], in assay [2], in assay [3], in [4], in assay [6] and in assay [7] was inactive. The result in assay [8], in [9], in assay [10], in [11], in assay [12] and in assay [13] was inactive. Also, the outcome in [14], in assay [15] and in assay [16] was inactive. In assay [5], the inhibition is 95% (active).
Consider `CCCCCn1c2c(c(=N)c3ccccc31)CCC2`, for which the result in [1], in assay [2], in [3], in assay [4], in assay [7] and in assay [8] was inactive. In addition, the compound was classed as inactive in assay [10], in [11], in assay [12], in assay [14], in assay [15] and in assay [16]. In addition, the inhibition in [5] was 96% (active); in assay [6] it was 75% (active); in assay [9] it was 1.5% (active); in [13], 13.9% (active).
Turning to `Cc1ccc2nc3c(c(N)c2c1)CCN3C`, the result in [1], in assay [2], in assay [3], in assay [4], in assay [7] and in assay [8] was inactive. For the same compound, the result in assay [10], in [11], in assay [12], in assay [14], in assay [15] and in assay [16] was inactive. Further, the inhibition in [5] is 90% (active); in [6] it was 51% (active); in assay [9], 35.5% (active); in assay [13], 15.4% (active).
As for `CCOC(=O)C1=C(C)NC(=O)CC1c1cc2c(cc1[N+](=O)[O-])OCO2` (stereo not given), the outcome in [1], in assay [2], in [3], in assay [4], in [7] and in assay [8] was inactive. For the same compound, the result in [9], in assay [10], in assay [11], in assay [12], in assay [14] and in assay [15] was inactive. Besides, the result in [16] was inactive. The values for the inhibition in assay [5], in assay [6] and in [13] were 71% (active), 40% (active) and 20.2% (active), respectively.
As for `CCOCCCNCc1cc(Br)ccc1OCc1ccccc1`, the result in [1], in assay [2], in assay [3], in [4], in [7] and in assay [8] was inactive. Further, the compound was called inactive in assay [10], in assay [11], in assay [12], in assay [14], in assay [15] and in assay [16]. Moreover, the inhibition in assay [5] was 94% (active); in assay [6], 49% (active); in assay [9] it was 28% (active); in assay [13], 16.2% (active).
As for `CCc1ccc2nc(N=C(N)N)nc(C)c2c1`, the result in assay [1], in assay [2], in assay [3], in assay [4], in assay [6] and in [7] was inactive. For the same compound, the result in assay [8], in assay [9], in assay [10], in [11], in assay [12] and in [13] was inactive. Also, the outcome in assay [14], in assay [15] and in [16] was inactive. Further, in [5], the inhibition is 93% (active).
With `COc1ccc2nc(C)cc(NCc3ccc(F)cc3)c2c1`, the result in assay [1], in assay [2], in [3], in [4], in assay [6] and in assay [7] was inactive. The result in assay [8], in assay [10], in assay [11], in assay [12], in [13] and in assay [14] was inactive. For the same compound, the result in assay [15] and in assay [16] was inactive. In addition, the values for the inhibition in assay [5] and in assay [9] were 84% (active) and 56% (active), respectively.
In the case of `CC1CCCCN1CCCNC(=O)c1nn(C)c2c1CSc1ccccc1-2` (stereo not given), the result in assay [1], in assay [2], in assay [3], in assay [4], in assay [6] and in [7] was inactive. For the same compound, the outcome in assay [8], in assay [9], in assay [10], in assay [11], in assay [12] and in assay [13] was inactive. Further, the outcome in [14], in assay [15] and in assay [16] was inactive. The inhibition in [5] is 94% (active).
